# ChEMBL document CHEMBL5606460, “ASAP - DENV-2 NS2B-NS3 protease fluorescence single point” (2024)
# Screen size: about 2,000 compounds; about 110 (5.5%) showed an effect of 50% or more. For the sample, strong results were picked, then their nearest neighbours and some compounds at random.
# Molecular target: Genome polyprotein (dengue virus type 2) (UniProt P29990)
# [1] = Thailand/16681/1984, Concentration 25.0 uM, Number of replicates 1.0
smiles,measurement,setting,value
NCc1cccc(NC(=O)[C@@H](NC(=O)OCc2ccccc2)c2ccc(F)c(F)c2)c1,inhibition,"Thailand/16681/1984, Concentration 49.5 uM, Number of replicates 2.0, Standard deviation 1.4013065114851189 %",-6.54%
same,inhibition,"Thailand/16681/1984, Concentration 99.01 uM, Number of replicates 2.0, Standard deviation 2.1722806038563465 %",-6.15%
same,inhibition,"Thailand/16681/1984, Concentration 198.0 uM, Number of replicates 2.0, Standard deviation 2.359590386651735 %",-2.47%
CCCCCC(=O)N[C@H](C(=O)NCc1ccc(N)nc1)c1ccc(OCc2ccccc2)cc1,inhibition,"Thailand/16681/1984, Concentration 49.5 uM, Number of replicates 2.0, Standard deviation 0.5514996049599625 %",-5.35%
same,inhibition,"Thailand/16681/1984, Concentration 99.01 uM, Number of replicates 2.0, Standard deviation 6.42872691267386 %",2.25%
same,inhibition,"Thailand/16681/1984, Concentration 198.0 uM, Number of replicates 2.0, Standard deviation 0.7744386054656718 %",-1.4%
NC(=O)c1cccc(NC(=O)[C@@H](NC(=O)OCc2ccccc2)c2ccc(OCc3ccccc3)cc2)c1,inhibition,"Thailand/16681/1984, Concentration 49.5 uM, Number of replicates 2.0, Standard deviation 9.041969593425012 %",3.65%
same,inhibition,"Thailand/16681/1984, Concentration 99.01 uM, Number of replicates 2.0, Standard deviation 1.1271011381219709 %",9.06%
same,inhibition,"Thailand/16681/1984, Concentration 198.0 uM, Number of replicates 2.0, Standard deviation 1.277025907644923 %",16%
CCCCCC(=O)N[C@H](C(=O)NCc1cccc(CN)c1)c1ccc(OCc2ccccc2)cc1,inhibition,"Thailand/16681/1984, Concentration 49.5 uM, Number of replicates 2.0, Standard deviation 0.6286197397778024 %",-3.44%
same,inhibition,"Thailand/16681/1984, Concentration 99.01 uM, Number of replicates 2.0, Standard deviation 10.030102962525104 %",65.8%
same,inhibition,"Thailand/16681/1984, Concentration 198.0 uM, Number of replicates 2.0, Standard deviation 0.2962336766184579 %",98.7%
NCc1cccc(NC(=O)[C@@H](NC(=O)OCc2ccccc2)c2ccccc2)c1,inhibition,"Thailand/16681/1984, Concentration 49.5 uM, Number of replicates 2.0, Standard deviation 1.0300513707602847 %",0.869%
same,inhibition,"Thailand/16681/1984, Concentration 99.01 uM, Number of replicates 2.0, Standard deviation 0.7240873671299501 %",0.819%
same,inhibition,"Thailand/16681/1984, Concentration 198.0 uM, Number of replicates 2.0, Standard deviation 0.6193503939215136 %",0.644%
NCc1cccc(NC(=O)[C@@H](NC(=O)OCc2ccccc2)c2ccc(Br)cc2)c1,inhibition,"Thailand/16681/1984, Concentration 49.5 uM, Number of replicates 2.0, Standard deviation 0.0939294781157427 %",-4.11%
same,inhibition,"Thailand/16681/1984, Concentration 99.01 uM, Number of replicates 2.0, Standard deviation 0.02096957442071617 %",99.8%
same,inhibition,"Thailand/16681/1984, Concentration 198.0 uM, Number of replicates 2.0, Standard deviation 0.044447729264800756 %",99.8%
NCc1cccc(NC(=O)[C@@H](CCC(N)=O)NC(=O)OCc2ccccc2)c1,inhibition,"Thailand/16681/1984, Concentration 49.5 uM, Number of replicates 2.0, Standard deviation 0.6750820884014238 %",-3.1%
same,inhibition,"Thailand/16681/1984, Concentration 99.01 uM, Number of replicates 2.0, Standard deviation 2.465072002477128 %",-1.7%
same,inhibition,"Thailand/16681/1984, Concentration 198.0 uM, Number of replicates 2.0, Standard deviation 2.5897319885400165 %",-0.981%
O=Cc1ccc(N2CCC(C(=O)N3CCC(=C4c5ccc(Cl)cc5CCc5cccnc54)CC3)CC2)cc1,inhibition,[1],-7.77%
Cc1cc(CO)c2cccc(Cc3cccc(C(=O)N4CC[C@@H](O)C4)c3)c2n1,inhibition,"Thailand/16681/1984, Concentration 49.95 uM, Number of replicates 2.0, Standard deviation 0.8940031033980441 %",-6.42%
same,inhibition,"Thailand/16681/1984, Concentration 99.9 uM, Number of replicates 2.0, Standard deviation 1.7851314545528572 %",-4.22%
Cc1cc(NC(=O)c2[nH]c([C@H]3CCCNC3)nc2C)n[nH]1,inhibition,"Thailand/16681/1984, Concentration 49.5 uM, Number of replicates 2.0, Standard deviation 0.1819338679741269 %",-0.694%
same,inhibition,"Thailand/16681/1984, Concentration 99.01 uM, Number of replicates 2.0, Standard deviation 0.4335851561467917 %",-1.03%
same,inhibition,"Thailand/16681/1984, Concentration 198.0 uM, Number of replicates 2.0, Standard deviation 0.7148425402027826 %",-1.18%
O=Cc1ccc(N2CCC(C(=O)Nc3nnc(Cl)cc3Br)CC2)cc1,inhibition,[1],33%
Cc1cc(CO)c2cccc(Cc3cccc(NC(=O)c4cccc(Cn5cncn5)c4)c3)c2n1,inhibition,"Thailand/16681/1984, Concentration 49.95 uM, Number of replicates 2.0, Standard deviation 0.03445572300723204 %",-2.36%
same,inhibition,"Thailand/16681/1984, Concentration 99.9 uM, Number of replicates 2.0, Standard deviation 1.2505418184916173 %",1.37%
O=Cc1ccc(N2CCC(C(=O)NCC(=O)c3ccccc3F)CC2)cc1,inhibition,[1],12.6%
O=Cc1ccc(N2CCC(C(=O)N[C@@H]3CCCN(Cc4ccccc4)C3)CC2)cc1,inhibition,[1],13.3%
CSCC[C@H](NC(=O)OC(C)(C)C)C(=O)N1CCC[C@H]1C(=O)N1CCNCC1,inhibition,"Thailand/16681/1984, Concentration 49.5 uM, Number of replicates 2.0, Standard deviation 0.18656479510110988 %",-1.01%
same,inhibition,"Thailand/16681/1984, Concentration 99.01 uM, Number of replicates 2.0, Standard deviation 0.6673278690655411 %",-1.03%
same,inhibition,"Thailand/16681/1984, Concentration 198.0 uM, Number of replicates 2.0, Standard deviation 0.6237960118923063 %",-0.61%
CNC(=O)C[C@@H](C)NS(=O)(=O)c1ccc(Oc2ccccc2Cl)cc1,inhibition,"Thailand/16681/1984, Concentration 49.5 uM, Number of replicates 2.0, Standard deviation 1.3030195128486834 %",0.058%
same,inhibition,"Thailand/16681/1984, Concentration 99.01 uM, Number of replicates 2.0, Standard deviation 1.4693139392091605 %",1.01%
same,inhibition,"Thailand/16681/1984, Concentration 198.0 uM, Number of replicates 2.0, Standard deviation 0.5754244321045655 %",1.94%
CCN(Cc1cnn(CC)c1)C(=O)C1CCN(c2ccc(C=O)cc2)CC1,inhibition,[1],12.7%
NCc1cccc(CNC(=O)[C@@H](NC(=O)OCc2ccccc2)c2ccc(OCc3ccccc3)cc2)c1,inhibition,"Thailand/16681/1984, Concentration 49.5 uM, Number of replicates 2.0, Standard deviation 0.05305782465339428 %",100%
same,inhibition,"Thailand/16681/1984, Concentration 99.01 uM, Number of replicates 2.0, Standard deviation 0.03132758391075349 %",99.6%
same,inhibition,"Thailand/16681/1984, Concentration 198.0 uM, Number of replicates 2.0, Standard deviation 0.04155072348555595 %",99.5%
O=C(N[C@H](C(=O)O)c1ccc(OCc2ccccc2)cc1)OCc1ccccc1,inhibition,"Thailand/16681/1984, Concentration 49.5 uM, Number of replicates 2.0, Standard deviation 1.5755205914644184 %",1.16%
same,inhibition,"Thailand/16681/1984, Concentration 99.01 uM, Number of replicates 2.0, Standard deviation 1.1157080020325059 %",3.53%
same,inhibition,"Thailand/16681/1984, Concentration 198.0 uM, Number of replicates 2.0, Standard deviation 0.14215963415330513 %",10.6%
NCc1ccc(NC(=O)[C@@H](NC(=O)OCc2ccccc2)c2ccc(OCc3ccccc3)cc2)cc1,inhibition,"Thailand/16681/1984, Concentration 49.5 uM, Number of replicates 2.0, Standard deviation 0.2921733335266154 %",1.85%
same,inhibition,"Thailand/16681/1984, Concentration 99.01 uM, Number of replicates 2.0, Standard deviation 0.5182536650923871 %",1.48%
same,inhibition,"Thailand/16681/1984, Concentration 198.0 uM, Number of replicates 2.0, Standard deviation 0.5806748336109616 %",1.92%
Cc1cc(CO)c2cccc(Cc3cccc(C(=O)NCc4ccc(S(N)(=O)=O)cc4)c3)c2n1,inhibition,"Thailand/16681/1984, Concentration 49.95 uM, Number of replicates 2.0, Standard deviation 0.214877109175697 %",5.4%
same,inhibition,"Thailand/16681/1984, Concentration 99.9 uM, Number of replicates 2.0, Standard deviation 0.2579967069502225 %",18%
Cc1cc(CO)c2cccc(Cc3cccc(C(=O)N(c4ncccn4)S(=O)(=O)c4ccc(N)cc4)c3)c2n1,inhibition,"Thailand/16681/1984, Concentration 49.95 uM, Number of replicates 2.0, Standard deviation 1.2554851591331873 %",27.5%
same,inhibition,"Thailand/16681/1984, Concentration 99.9 uM, Number of replicates 2.0, Standard deviation 1.7606970720097574 %",55.5%
Cc1cc(CO)c2cccc(CC(=O)NCc3ccc(S(N)(=O)=O)cc3)c2n1,inhibition,"Thailand/16681/1984, Concentration 49.95 uM, Number of replicates 2.0, Standard deviation 1.717051818740604 %",21.3%
same,inhibition,"Thailand/16681/1984, Concentration 99.9 uM, Number of replicates 2.0, Standard deviation 5.294472274247832 %",43.7%
Cc1cc(CO)c2cccc(CC(=O)N(c3ncccn3)S(=O)(=O)c3ccc(N)cc3)c2n1,inhibition,"Thailand/16681/1984, Concentration 49.95 uM, Number of replicates 2.0, Standard deviation 0.013152514133703636 %",99.6%
same,inhibition,"Thailand/16681/1984, Concentration 99.9 uM, Number of replicates 2.0, Standard deviation 0.02076996694616858 %",99.4%
Cc1cc(CO)c2cccc(Cc3ccccc3C(=O)N(c3ncccn3)S(=O)(=O)c3ccc(N)cc3)c2n1,inhibition,"Thailand/16681/1984, Concentration 49.95 uM, Number of replicates 2.0, Standard deviation 1.284948840815395 %",27.7%
same,inhibition,"Thailand/16681/1984, Concentration 99.9 uM, Number of replicates 2.0, Standard deviation 0.4850893215235289 %",47.5%
Cc1cc(CO)c2cccc(NC(=O)NCc3ccc(N)cc3)c2n1,inhibition,"Thailand/16681/1984, Concentration 49.95 uM, Number of replicates 2.0, Standard deviation 1.081774899946809 %",4.55%
same,inhibition,"Thailand/16681/1984, Concentration 99.9 uM, Number of replicates 2.0, Standard deviation 2.6483447678271466 %",14.1%
CC(=O)N[C@@H](CCCCN)C(=O)Nc1cccc(Cc2cccc3c(CO)cc(C)nc23)c1,inhibition,"Thailand/16681/1984, Concentration 49.95 uM, Number of replicates 2.0, Standard deviation 0.858525740782908 %",-3.5%
same,inhibition,"Thailand/16681/1984, Concentration 99.9 uM, Number of replicates 2.0, Standard deviation 1.064156674332285 %",6.38%
